Source: PubChem
Only some compounds are listed: those with a hit (about 19% of all), similar ones and a draw of the others.
HT1080NT lethal: qHTS for induction of synthetic lethality in tumor cells producing 2HG: qHTS for the HT-1080-NT fibrosarcoma cell line; AID 686970, 2013; 360,000 compounds, 1.6% hits; Potency, µM (series often up to 46.1 µM), for the others: at the highest dose activity, negative = less viability, usual class: cytotoxic; HT-1080-NT fibrosarcoma viability, CellTiter-Glo ATP luminescence, 48 h;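 further: NT is the 2HG producing partner of a matched IDH1 knockdown line; potency means the concentration at half of the fitted maximal effect; 0% = DMSO-treated cells and -100% = media-only wells without cells; nearly all actives have a fitted effect of over 55% in size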
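Luminescent CellTiter-Glo readout after 48 hours of compound exposure at 37 degrees C defined viability of HT-1080-NT cells. Activity was normalized to DMSO wells and cell-free media wells; concentration-response curves were fitted and assigned curve classes.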
TDP1 cell CPT: qHTS for Inhibitors of human tyrosyl-DNA phosphodiesterase 1 (TDP1): qHTS in cells in presence of CPT | chicken DT40 Tdp1-/-;hTDP1 cells + 20 nM CPT, ATP luminescence, 48 h | Potency, µM (doses to about 46.2 µM), for inactives: top-dose activity change, negative = growth inhibition, actives largely listed as inhibitors | 420,000 compounds, 12% hits | AID 686979, 2013; further: potency means the concentration at half of the fitted maximal effect; nearly all actives have a fitted effect of over 55% in size
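Chicken DT40 Tdp1-/- cells stably complemented with human TDP1 were seeded at 400 cells/well in medium containing 20 nM camptothecin, exposed to pin-transferred compounds, and grown at 37 °C for at least 48 hr. Viability was read as ATP luminescence.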
IL-1B inflam inh: qHTS for Inhibitors of Inflammasome Signaling: IL-1-beta AlphaLISA Primary Screen; THP-1 LPS/ATP IL-1B secretion, AlphaLISA, 16 h; stronger effect = lower value; activity change, % at 57.5 µM; 360,000 compounds, 4.7% hits; in the data active means activity change below about -50%; inconclusive means mostly about -30% to -49%
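Secreted IL-1B measured by AlphaLISA bead assay after 16 h compound exposure of THP-1 cells; compounds (final up to 57.5 uM) added 1 h before LPS (250 ng/mL) and ATP (1.25 mM) stimulation; lower signal means less secretion.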
DT40 TDP1 no CPT: qHTS for Inhibitors of human tyrosyl-DNA phosphodiesterase 1 (TDP1): qHTS in cells in absence of CPT. DT40 Tdp1-/- hTDP1 cells, no CPT, ATP luminescence, 48 h. Potency, µM (doses to about 46.2 µM), for inactives: at the top dose activity change, negative = growth inhibition, usual class: inhibitors. 420,000 compounds, 15% hits. AID 686978, 2013; further: potency means the concentration at half of the fitted maximal effect; nearly all actives have a fitted effect of over 55% in size
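Growth of hTDP1-complemented DT40 Tdp1-knockout cells is measured by ATP luminescence after at least 48 hr compound exposure at 37 °C, with DMSO substituting for the 20 nM CPT used in the parallel screen.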
HT1080 IDH1KD tx: qHTS for induction of synthetic lethality in tumor cells producing 2HG: qHTS for the HT-1080-IDH1KD cell line; HT-1080 IDH1 knockdown viability, ATP luminescence, 48 h; 360,000 compounds, 2% hits; Potency, µM (highest dose often 46.1 µM), for the others: at the highest dose activity, negative = toxicity, usual class: cytotoxic;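 further: potency means the concentration at half of the fitted maximal effect; 0% = DMSO wells and -100% = cell-free medium wells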
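Assay cells: HT-1080 with IDH1 knockdown, 750 per well, RPMI/5% FBS. Exposure: 48 h at 37 °C following 2 h pre-incubation. Read: CellTiter-Glo luminescence; fitted concentration-response, curve class assigned.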
An asterisk follows results filed as active; ? = inconclusive; / = no result given; [ ] = dose if it differs, or a comment. Unless noted, the call rests on the fitted dose curve; in most records, active means well fitted curve in the direction sought with a large enough effect; inconclusive means small, poorly fitted or top-dose-only effect, or another doubt; inactive means no such curve, though single readings can be large; an effect the other way counts as inactive or inconclusive. Unless noted, on the % scale 0 is the no-effect control and ±100 the full control effect.

SMILES | HT1080NT lethal | TDP1 cell CPT | IL-1B inflam inh | DT40 TDP1 no CPT | HT1080 IDH1KD tx
CCOC(=O)c1cc(CC)sc1NC(=O)c1cc([N+](=O)[O-])ccc1N1CCOCC1 | ? | 3.7µM* | 72 | 1.3µM* | ?
COc1cccc2c3c(c(C)nc12)CCN3c1ccccc1 | ? | ? | -93* | 15µM* | ?
COc1ccc(-c2nnc(NC(=O)Cc3ccccc3)o2)cc1 | 6% | ? | -2 | ? | 7%
COc1cc(C(=O)Nc2cccc(NC(=O)c3ccccc3)c2)cc(OC)c1OC | 13% | ? | ? | -28% | 9%
CCN1C(=O)[C@@H]2[C@@H](c3ccc(-c4cccc(Cl)c4)c(OC)c3)N3CCCC[C@@]3(C(=O)OC)[C@@H]2C1=O | 10% | ? | -13 | 16µM* | 0%
O=C(NC(c1ccc(-c2ccccc2)cc1)c1cnccn1)C1CCN(CCN2C(=O)c3ccccc3C2=O)CC1 (stereo unspecified) | -3% | 23µM* | -1 | 23µM* | -9%
Cc1nc2sc3c(c2c(=O)n1NC(=O)CCBr)CCCC3 | -26% | 18µM* | -10 | 18µM* | -14%
Cc1cc2nc(-c3ccc(Cl)cc3)c(CC(C)(C)C)n2c(C)c1Br | -23% | 15µM* | 10 | ? | -26%
Cc1cc(-c2nnc(CCC(=O)N3CCN(Cc4cccnc4)CC3)o2)c(C)o1 | 8% | 3% | 12 | -24% | 4%
CN(C(=O)CSC(=O)c1ccccc1)c1ccccc1 | 1% | -9% | -27 | -1% | 6%
CCN(CC)c1ccc2c(C)c(Cl)c(=O)oc2c1 | -12% | -2% | 19 | ? | -4%
COCCCn1c(=O)c2sccc2n2c(CCCC(=O)Nc3cccc(OC)c3)nnc12 | / | -28% | / | ? | /
CCCCC(=O)Nc1cc(C)c(O)c(-c2nc3ncccc3o2)c1 | / | -2% | / | -2% | /
Cc1ccc(S(=O)(=O)NCC(c2ccco2)N2CCN(c3ccccc3F)CC2)cc1 (stereo unspecified) | / | ? | / | 16µM* | /
CCOC(=O)c1c(NC(=O)C2c3ccccc3Oc3ccccc32)sc(C)c1CC | / | 12% | / | -6% | /
Cc1ccc(Nc2nc3nonc3[nH]c2=O)cc1Cl | ? | 16µM* | -17 | 26µM* | ?
O=C(NCCc1ccc(F)cc1)Nc1ccc([N+](=O)[O-])cc1 | ? | 29µM* | -100* | 16µM* | ?
COc1ccc(CCSc2n[nH]c(C(C)C)n2)cc1 | / | -27% | / | -23% | /
O=C1CN(C(=O)c2ccccc2[N+](=O)[O-])C(c2ccccc2)c2cc(Br)ccc2N1 (stereo unspecified) | -13% | 21µM* | 25 | ? | -9%
COc1ccc(CCNC(=O)c2ccccc2N(C)S(=O)(=O)c2ccccc2)cc1 | 2% | -11% | 0 | -20% | -4%
COc1ccccc1CCNC(=O)C(=O)NCC(c1ccco1)S(=O)(=O)c1cccs1 (stereo unspecified) | / | 21µM* | / | ? | /
COc1cc(-c2nnc(NC(=O)CS(=O)(=O)c3ccc(C)cc3)o2)cc(OC)c1OC | 4% | -2% | 13 | -1% | 0%
CCN(CC)CCN(C(=O)c1ccc(C(=O)c2ccccc2)cc1)c1nc2cc3c(cc2s1)OCO3 | -12% | ? | -55* | ? | -6%
CC(C)C(=O)NC(c1ccccc1Cl)c1c(O)ccc2ccccc12 (stereo unspecified) | -4%[9.24 µM] | ? | ? | -27% | -4%
O=[N+]([O-])c1ccc(/C=N/Nc2cc(Cl)nc(-c3ccccc3)n2)cc1 | 13% | ? | -1 | ? | 19%
SMILES | HT1080NT lethal | TDP1 cell CPT | IL-1B inflam inh | DT40 TDP1 no CPT | HT1080 IDH1KD tx
CCN(Cc1ccccc1)C(c1cc2cc(C)cc(C)c2[nH]c1=O)c1nnnn1CCOC (stereo unspecified) | -8% | ? | -52* | ? | -12%
CCOC(=O)c1c(NC(=O)COC(=O)c2ccc(O)cc2)sc(C(=O)N(C)C)c1C | -1% | ? | -1 | 23µM* | -5%
CCOc1ccc(NC(=O)CN(c2ccccc2OCC)S(=O)(=O)c2ccccc2)cc1 | / | ? | / | 18µM* | /
FC(F)(F)c1cccc(NC(=S)Nc2ccc(Cl)c(Cl)c2)c1 | ? | ? | -87* | 13µM* | ?
CCN1C(=O)CSC1=Nc1cccc(C(=O)O)c1 | 0% | -2% | 10 | -3% | 4%
COc1ccc(NC(=O)c2sc3nc(C)c(C(=O)Nc4ccc(C)cc4C)c(-c4cccs4)c3c2N)cc1 | / | -24% | / | -24% | /
Cc1nc(N/N=C/c2cccnc2)cc(N2CCOCC2)n1 | -5% | ? | -64* | ? | 0%
COc1cc(C(=O)NC(=S)Nc2ccc3ccccc3c2)cc(OC)c1OC | ? | 23µM* | 52 | 23µM* | ?
C(=C\c1c[nH]c2ccccc12)/c1ccnc2ccccc12 | / | ? | / | 20µM* | /
COc1ccc(NS(=O)(=O)c2ccc(C)c(C(=O)NCC(c3ccco3)N3CCCCC3)c2)cc1 (stereo unspecified) | 0% | ? | -6 | ? | 2%
Cc1ccc(S(=O)(=O)N(C)C)cc1NC(=O)COC(=O)COc1ccccc1[N+](=O)[O-] | 20% | 20% | 22 | 1% | 5%
C=CCN1C(=O)CSc2ccc(C(=O)NCc3ccc(F)cc3)cc21 | 0% | -11% | 7 | 4% | -16%
CCOC(=O)C1CCCN(c2c(NCCN3CCCCC3C)c(=O)c2=O)C1 (stereo unspecified) | -2% | -5% | 5 | -4% | 6%
CN(C(=O)c1ccco1)c1nc2c(s1)CCCC2 | -24% | ? | 30 | ? | ?
O=C(CCCCn1c(=S)[nH]c2ccsc2c1=O)NCc1ccc2c(c1)OCO2 | -18% | ? | -3 | 18µM* | ?
CCCCN(CC)CCCNC(=O)c1cc2c(-c3ccc(OC)c(OC)c3)nn(C)c2s1 | ? | ? | -70* | ? | ?
O=C(N/N=C/c1cccc([N+](=O)[O-])c1O)C(O)(c1ccccc1)c1ccccc1 | -23% | ? | 38 | 26µM* | ?
